# From PubChem BioAssay (NCI)
# The panel holds about 83,000 compounds, 20% with a hit somewhere; the sample as a whole holds those more often.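 Method: cells in 96-well plates; compound added at one concentration; 48 h incubation; percent growth measured; values under 10 scored active.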 A number with no mark means an inactive call. Calls of active or inactive are those of the source.
# Key:
# Test in all cases: NCI-60 one-dose screen, 48 h (100 = growth as untreated, 0 = no growth, -100 = all killed)
# Details in all cases: 10 µM unless noted
# [1] = test system: DU-145 prostate
# [2] = test system: K-562 leukemia
# [3] = test system: MALME-3M melanoma
# [4] = test system: MDA-MB-231 breast
# [5] = test system: RXF 393 renal
# [6] = test system: SF-268 CNS
# [7] = test system: SF-295 CNS
# [8] = test system: SF-539 CNS
# [9] = test system: UACC-257 melanoma
# [10] = test system: M14 melanoma
SMILES,growth [1],growth [2],growth [3],growth [4],growth [5],growth [6],growth [7] [%],growth [8],growth [9],growth [10]
COc1ccc2[nH]c(C(=O)N3CCN(C(=O)OCc4ccc5c(Cl)cc(Cl)c(O)c5n4)CC3)cc2c1,-88.6% (active),4.22% (active),-94.4% (active),-82.2% (active),-92.9% (active),-91.1% (active),34,-99.3% (active),-43.2% (active),-66.4% (active)
Nc1nc(-c2ccc(Cl)cc2)nc2c1sc(=S)n2-c1ccccc1,56.1%,41.1%,-15.9% (active),34.7%,-2.61% (active),40.7%,16.4,-20.7% (active),59.9%,68.1%
CCN(CC)CCn1c2ccc(O)cc2c2sc3cc(O)ccc3c(=O)c21,43.6%,14.8%,15.6%,43.5%,26.6%,42%,17.6,18.1%,55.4%,19.6%
COc1ccc(-c2nc3c(ncc4ccc(=O)[nH]c43)s2)cc1,67.7%,93.3%,93.9%,81.5%,88.5%,76.6%,88.1,84%,118%,74.7%
Cc1c[n+](Cc2ccc3ccccc3c2)cn1Cc1ccc2ccccc2c1,37.1%,8.82% (active),0.847% (active),-8.23% (active),2.91% (active),24.3%,45.5,33.1%,-26.1% (active),-15.5% (active)
COc1ccc(Nc2nnc(-c3ccc(OC)c(OC)c3)o2)cc1,90.9%,80.2%,106%,55.7%,102%,80.8%,101,92.1%,102%,100%
O=C1/C(=C/c2ccc([N+](=O)[O-])cc2)COc2ccc(O)cc21,92.6%,11.2%,96.1%,80.8%,98.9%,84%,98.6,94.5%,106%,88.2%
COC(=O)[C@]12CCC(C)(C)C[C@H]1[C@H]1/C(=N/OCCc3nn[nH]n3)C[C@@H]3[C@@]4(C)CC[C@H](OC(C)=O)C(C)(C)[C@@H]4CC[C@@]3(C)[C@]1(C)CC2,53.8%,24.5%,40.4%,48.5%,70.1%,45.5%,25,44.7%,16.5%,48.4%
CSc1nnc(-c2cc3c([nH]c4ccccc43)c(-c3cccc(O)c3)n2)n1-c1ccccc1,33.9%,15.8%,22.1%,34.6%,9.95% (active),39.5%,24.8,-7.08% (active),59.9%,14.5%
Nc1ncnc2c1C(c1ccc(Br)cc1)c1sc3c(F)cccc3c1O2 (stereo not given),102%,99.1%,127%,79.7%,104%,98.9%,102,102%,114%,103%
CCN1C(=S)N(c2ccccc2)C2NC(=S)N(/N=C/C=C/c3ccccc3OC)C21 (stereo not given),7.01% (active),8.73% (active),54.1%,10.5%,26.3%,54.5%,13.7,-18.3% (active),43.2%,3.35% (active)
Cc1cccc(/C=C2\CN(C(=O)OC(C)(C)C)C/C(=C\c3cccc(C)c3)C2=O)c1,106%,5.44% (active),90.6%,98.8%,128%,94.1%,101,104%,94.7%,90.5%
CCCCCCCCCCC(CN(CC)CC)C(O)c1ccccc1 (stereo not given),29.1%,-21.2% (active),-37.3% (active),10.1%,-7.14% (active),40.5%,36.5,32.1%,18.2%,-44.1% (active)
